Results from ChEMBL document CHEMBL4888484, “Replenishing the malaria drug discovery pipeline: Screening and hit evaluation of the MMV Hit Generation Library 1 (HGL1) against asexual blood stage Plasmodium falciparum ,using a nano luciferase reporter read-out” (2022).
The campaign covered roughly 4,800 compounds. About 410 (8.5%) showed an effect of 50% or more. Only a selection was taken, and strong results are over-represented in it overall.

System: Plasmodium falciparum
Experiment: Confirmatory screen in NF54 pLDH assay, in single point, at 2uM, 72h
Type: functional, Erythrocyte
Conditions: timepoint 72 hour

| SMILES | % Inhibition [%] |
| --- | --- |
| Cc1ccc(C2CC(c3cccnc3)Nc3ncnn32)cc1 (centres undefined) | 7 |
| O=C(NC[C@H]1C[C@@H]2CC[N@]1C[C@@H]2CN1CCC(Cc2ccccc2)CC1)Nc1ccccc1 | 27 |
| O=C(NCc1ccc(Br)cn1)[C@H]1NCC12CCCC2 | 4 |
| CCC(CC)c1cc([C@H]2CN3CC[C@H]2C[C@@H]3CNC(=O)Cc2cccs2)nc(-c2ccncc2)n1 | 7 |
| c1cc(N2CC[C@@]3(CCCNC3)C2)c2sccc2n1 | 98 |
| C=CC1CN2CCC1CC2C12Nc3ccccc3C1(O)CCO2 (centres undefined) | -15 |
| CN1CCC(N(C)C2CCCCC2N(C)C(=O)Cc2ccc(O)cc2)CC1 (centres undefined) | 4 |
| CN1CCc2nc3ccc(F)cc3c(C(N)=O)c2C1 | -10 |
| Cn1cc(Br)cc1C(=O)C(Cl)(Cl)Cl | -6 |
| CN(C)[C@@H](Cn1c(=O)[nH]c2ccccc2c1=O)c1ccco1 | -13 |
| COc1cnc(C(F)(F)F)nc1N1CCNCC1 | 9 |
| COCCn1ccc(C(=O)N[C@H]2CCc3nc(C(C)C)nn3C2)n1 | 1 |
| Cc1cc(=O)c(OCC(=O)N2CCN([C@@H](c3ccccc3)c3ccc(Cl)cc3)CC2)c[nH]1 | 74 |
| COC(=O)c1cc(OC)cc2[nH]c(=O)oc12 | -17 |
| CN1CCC2(CC1)CNc1ccccc12 | 0 |
| C=CCN(C)C[C@H]1CN2CC[C@H]1C[C@@H]2CNC(=O)Nc1ccc(OC(F)(F)F)cc1 | 17 |
| Cc1ccc(CN2CC(=O)N(C)CC23CCCCC3)nc1 | -19 |
| O[C@@]1(Cc2ccccc2)CN2CCC1CC2 | 3 |
| CC(CCc1ccccc1)N1C(=O)NC(=O)C2(Cc3c(ccc4ccccc34)N(C)C2)C1=O (centres undefined) | 6 |
| O=C1NC(=O)C2(Cc3cc(C(F)(F)F)ccc3N3CCCCC32)C(=O)N1c1ccccc1 (centres undefined) | -21 |
| Cc1ccc(Cl)c(NC(=O)N2CCC[C@H](c3n[nH]c(=O)o3)C2)c1 | 2 |
| CN1CC2(CN(Cc3cnc4ccc(Cl)cn34)C2)OC1=O | 6 |

| SMILES | % Inhibition [%] |
| --- | --- |
| CCCS(=O)(=O)NC[C@H]1C[C@@H]2CCN1C[C@@H]2c1cc(C(CC)CC)nc(-c2ccncc2)n1 | 25 |
| O=C(N1CCN(C(c2ccccc2)c2ccccc2)CC1)C(O)(c1ccccc1)c1ccccc1 | -14 |
| CN1CC[C@]2(CCN(c3ccnc4ccsc34)C2)C1 | 97 |
| O=C1CCN(C(=O)c2ccc(F)c(Cl)c2)CC1 | 13 |
| Cc1c(C(=O)N2CCC3(CC2)OCCO3)oc2ccc3c(c12)[C@@H](O)CC1(CCCCC1)O3 | 10 |
| C[C@@H]1N=C(c2ccccc2)c2cc(Cl)ccc2N(CC(=O)Nc2cccc(C(F)(F)F)c2)C1=O | 11 |
| CCCC(=O)N(C(=O)CCC)c1ccc2[nH]c(=O)oc2c1 | -1 |
| CCC(CC)c1cc([C@H]2CN3CC[C@H]2C[C@@H]3CO)nc(-c2ccncc2)n1 | 24 |
| CCN(CC)C(=O)Oc1cc2nnnn2nc1-c1ccccc1 | 6 |
| CCC(CC)c1cc([C@H]2CN3CC[C@H]2C[C@@H]3CNS(=O)(=O)Cc2ccccc2)nc(-c2ccncc2)n1 | 60 |
| COC(=O)COc1ccc(C#N)c(Cl)c1 | 1 |
| CN(C)C(=O)Oc1cccc2ccc(CN3CCC(N4CCN(c5ccc(C(F)(F)F)cn5)CC4)CC3)nc12 | 5 |
| O=C(Cc1noc2ccccc12)N1CC2CCCC(C1)N2 | 11 |
| O=C1NC(=O)C2(Cc3cccc(F)c3N3CCC(c4ccccc4)CC32)C(=O)N1c1ccccc1 (centres undefined) | -18 |
| CC(C)(C)CC(C)(C)NCc1cccnc1 | -1 |
| CCN1C[C@]2(COC)CC[C@H](OC)[C@@]34C5C[C@@H]6[C@@H](OC)C[C@@](O)(C5[C@H]6OC(=O)c5ccccc5)[C@@H](CC23)C14 (some centres undefined) | 13 |
| CN(C)c1ccccc1NS(=O)(=O)c1c(Br)cc2[nH]c(=O)oc2c1Cl | 2 |
| CC(=O)N(C1CCN(Cc2ccccc2)CC1)C1(C(=O)Nc2ccc3[nH]ccc3c2)CCN(C)CC1 | 101 |
| COc1ccc(-c2csc(-n3cc(C4=CCN(CCO)CC4)cn3)n2)cc1 | 40 |
| COC(=O)CNc1cc(C)c([C@@](O)(C(=O)OC)C(F)(F)F)cc1OC | 6 |
| CC(C)N1C(=O)NC(=O)C2(Cc3ccccc3N3CCN(Cc4ccccc4)CC32)C1=O (centres undefined) | 19 |
| C[C@@H](Cc1ccc(O)cc1)NCc1cc[nH]n1 | 12 |

| SMILES | % Inhibition [%] |
| --- | --- |
| Clc1ccc(C2CC(c3cccnc3)Nc3ncnn32)cc1 (centres undefined) | -11 |
| Cc1cc(C(=O)NC2CC(C)n3ccnc32)nn1C(C)C (centres undefined) | 70 |
| CNCCc1cc(OC)c(OC)c2c1ccc1cc(OC)c(OC)cc12 | 7 |
| CCOc1ccccc1NC(=O)c1cn(Cc2ccc(N)cc2)cn1 | 6 |
| C=CCCC(CN1C[C@H]2CC=CC[C@H]2C1)Oc1ncc(F)cn1 (some centres undefined) | 64 |
| COc1ccc(N2C[C@H]2c2ccncc2)cc1 | 12 |
| CC1CNCC(C)N1Cc1csc(C2CC2)n1 (centres undefined) | -9 |
| COc1cc(OCC(=O)N2CCN([C@@H](C)Cc3ccccc3)CC2)cc(OC)c1OC | 3 |
| O=C(Cc1cnc2ccccn12)N1C[C@H]2CC[C@@H](C1)N(Cc1ccccn1)C2 | 20 |
| CCc1nsc(N2CCC3CCC(C2)N3C)n1 (centres undefined) | -12 |
| O=C(c1ccccc1)c1cc(Cl)ccc1NC(=O)[C@H]1CC(=O)N(c2ccc(F)cc2)C1 | 96 |
| CC(C)(C)NC(=O)C1CC2CCCCC2CN1 (centres undefined) | 2 |
| O=S(=O)(NC12CCCC1CNC2)c1onc(C2CC2)c1Cl (centres undefined) | 97 |
| Cc1ccccc1[C@H](C)NC1=NCCO1 | 6 |
| CCn1cnc2c(N3C4CCC3C(C(=O)OC(C)(C)C)C4)ncnc21 (centres undefined) | -8 |
| O=c1[nH]c2cc(NS(=O)(=O)c3ccc(C4CCCCC4)cc3)ccc2o1 | -14 |
| COc1ccc(CCN2C(=O)NC(=O)[C@@]3(Cc4c(ccc5ccccc45)N(C)C3)C2=O)cc1OC | 6 |
| c1ccc2c(CCNC3(c4nnnn4C4CCCCC4)CCCCC3)c[nH]c2c1 | 16 |
| O=C1CCN(C(=O)c2ccc(Cl)c(Cl)c2)CC1 | 12 |
| CN1CC2CN(Cc3ccccc3)CC(C1)C2=O | -5 |
